Experimental data reported in PMC7826789 (International Journal of Molecular Sciences, 2021).

Legend:
Conditions in all cases: Compound Concentration (nM):1000
[1] = test system: PAK1
[2] = test system: PAK2
[3] = test system: PAK3
[4] = test system: PAK4
[5] = test system: PAK6
[6] = test system: PAK7
[7] = test system: T1, PCTK1
T1 construct: gene CDK16

[8] = test system: T2, PCTK2
T2 construct: gene CDK17

[9] = test system: T3, PCTK3
T3 construct: gene CDK18

[10] = test system: PDGFRA
[11] = test system: PDGFRB
[12] = test system: PDPK1
[13] = test system: T4, PFCDPK1(P.falciparum)
T4 construct: gene CDPK1

[14] = test system: T5, PFPK5(P.falciparum)
T5 construct: gene MAL13P1.279

[15] = test system: T6, PFTAIRE2
T6 construct: gene CDK15

[16] = test system: T7, PFTK1
T7 construct: gene CDK14

[17] = test system: PHKG1
[18] = test system: PHKG2
[19] = test system: PIK3C2B
[20] = test system: PIK3C2G
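Also: KINOMEscan scanMAX binding as percent activity remaining versus control; lower means stronger binding.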

Compound	Percent Control [1]	Percent Control [2]	Percent Control [3]	Percent Control [4]	Percent Control [5]	Percent Control [6]	Percent Control [7]	Percent Control [8]	Percent Control [9]	Percent Control [10]	Percent Control [11]	Percent Control [12]	Percent Control [13]	Percent Control [14]	Percent Control [15]	Percent Control [16]	Percent Control [17]	Percent Control [18]	Percent Control [19]	Percent Control [20]
COc1cc2ncnc(Nc3ccc4c(cnn4Cc4ccccc4)c3)c2cc1OC.Cl [GW282449A]	100%	100%	30%	100%	100%	100%	100%	100%	100%	83%	100%	100%	57%	100%	100%	100%	100%	100%	100%	97%
Cl.O=C(Nc1ccc(Oc2ccc3[nH]c(NC(=O)c4ccccc4)nc3c2)cc1)Nc1cc(C(F)(F)F)ccc1F [GW709042A]	93%	90%	5.9%	100%	96%	100%	100%	100%	96%	35%	1.2%	100%	100%	100%	100%	97%	100%	100%	100%	97%
C/C(Nc1ccc(S(N)(=O)=O)cc1)=C1/C(=O)Nc2ccccc21 [GW335962X]	82%	80%	64%	89%	85%	100%	23%	100%	78%	6.1%	59%	100%	77%	91%	95%	72%	94%	53%	100%	90%
Cl.O=C(Nc1ccc(Oc2ccc3[nH]c(NC(=O)c4ccco4)nc3c2)cc1)Nc1cc(C(F)(F)F)ccc1F [GW683134A]	100%	100%	5.6%	100%	92%	100%	100%	100%	100%	11%	0.3%	67%	84%	100%	87%	100%	100%	95%	100%	83%
COc1ccccc1-c1cc(/C=C2\C(=O)Nc3ncc(Br)cc32)cc(Br)c1O [GW442130X]	100%	100%	67%	100%	100%	98%	79%	100%	100%	71%	72%	89%	100%	100%	100%	100%	100%	100%	59%	87%
COc1cc(C)c(N(C)C(=O)CN(C)C)cc1Nc1nc(Nc2cccc(F)c2C(N)=O)c2cc[nH]c2n1 [GSK2219385]	100%	74%	100%	100%	96%	82%	79%	100%	100%	100%	100%	97%	100%	76%	79%	100%	100%	83%	100%	92%
O=C(Nc1n[nH]c2nc(-c3ccc(O)cc3)c(Br)cc12)C1CC1 [SB-725317]	89%	60%	71%	100%	100%	100%	24%	62%	77%	29%	3.4%	100%	32%	100%	92%	84%	100%	100%	100%	100%
COc1ccc(COc2ccc(Cc3cnc(N)nc3N)cc2OC)cc1 [GW632580X]	100%	100%	62%	100%	92%	100%	84%	100%	73%	91%	92%	100%	70%	71%	80%	74%	100%	96%	86%	100%
NS(=O)(=O)c1ccc(N/N=C2\C(=O)Nc3ccc(-c4cnco4)cc32)cc1 [GW276655]	87%	82%	100%	95%	76%	88%	1.4%	76%	100%	79%	57%	82%	93%	95%	60%	94%	100%	81%	86%	96%
CN(C)CCNC(=O)Nc1ccc(N(C)c2ccnc(Nc3ccc(CS(C)(=O)=O)cc3)n2)cc1.Cl [GW830900A]	99%	79%	2.1%	71%	90%	71%	100%	100%	100%	2%	0%	83%	83%	100%	90%	100%	92%	100%	100%	95%
